Results as given in the supplement of paper PMC7530171.
Counter-ions that a name gives are not always drawn. ± gives the standard deviation.

How the values were obtained:
THP-1 = THP-1 cell loss relative to DMSO control; higher = more host cell loss (toxicity); extreme values may be limits of the assay; conditions: 10 µM; 4 days; infection: M. tuberculosis H37Rv
Description: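 OICR kinase inhibitor library screened in duplicate at 10 uM against M. tuberculosis-infected THP-1 macrophages, 4 days at 37 C. THP-1 cell loss (cytotoxicity or loss of adherence) was quantified from Hoechst-stained nuclei counts by high-content imaging and normalised to the 1% DMSO control; 100 = complete loss of host cells.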

[1] = test system: THP-1 macrophages infected with Mycobacterium tuberculosis H37Rv; experiment: intracellular M.tb growth inhibition relative to DMSO (0) and 4 uM bedaquiline (100); higher = stronger inhibition of intracellular bacterial growth; conditions: 10 µM; 4 days
Description: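 OICR kinase inhibitor library screened in duplicate at 10 uM against THP-1 macrophages (PMA-differentiated) infected with M. tuberculosis H37Rv-pTEC27 (tdTomato RFP), 4 days at 37 C. Rows with complete host cell loss (placeholder inhibition 0, cell loss 100) were removed.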

| SMILES | THP-1 cell loss (THP-1) | intracellular M.tb growth inhibition [1] |
| --- | --- | --- |
| CC(C)[C@H](CO)Nc1nc(Nc2ccc(C(=O)O)c(Cl)c2)c2ncn(C(C)C)c2n1 [Purvalanol B] | 1.78 ± 2.5% | 2.54 ± 10% |
| CS(=O)(=O)N1CCN(Cc2cc3nc(-c4cccc5[nH]ncc45)nc(N4CCOCC4)c3s2)CC1 [GDC-0941 bismesylate] | 38 ± 2.2% | 56 ± 26% |
| Nc1nccc(Oc2ccc(NC(=O)c3c[nH]cc(-c4ccc(F)cc4)c3=O)cc2F)c1Cl | 48.1 ± 23% | 37 ± 33% |
| Cc1cc(C(=O)N2CCN(c3cccc(Cl)c3)CC2)n(-c2ccccc2)n1 | 23.2 ± 25% | -17.5 ± 0.18% |
| CCOc1cc(/C=C(\C#N)C(N)=O)cc(CSc2ccccc2)c1O | 10.3 ± 14% | -116 ± 140% |
| CC(C)n1nc(-c2cc3cc(O)ccc3[nH]2)c2c(N)ncnc21 | 92.9 ± 10% | 14.1 ± 20% |
| Cc1cc(C=C2C(=O)C=CC2=O)cc(C)c1O | 1.15 ± 1.6% | -63.7 ± 80% |
| Cc1ncc(-c2ccnc(Nc3ccc(S(C)(=O)=O)cc3)n2)n1C(C)C | 100% | – |
| COc1cc2ncnc(Nc3ccc(F)c(Cl)c3)c2cc1OCCCN1CCOCC1 [Gefitinib] | 12.5 ± 5.5% | 54.4 ± 28% |
| Cc1c(NC(=O)OC[C@@H]2COCCN2)cn2ncnc(Nc3ccc4c(cnn4Cc4cccc(F)c4)c3)c12 | 16.7 ± 9.5% | 48.3 ± 10% |
| Cc1ccc(NC(=O)c2ccc(CN3CCN(C)CC3)cc2)cc1Nc1nccc(-c2cccnc2)n1 [Imatinib (free base)] | 3.31 ± 4.7% | 33.2 ± 16% |
| CCc1cncnc1N1CCN(Cc2nc3ccc(C(F)(F)F)cc3[nH]2)CC1 | 92.6 ± 10% | 16.2 ± 23% |
| COc1cccc2cc(-c3nc([C@H]4CC[C@H](C(=O)O)CC4)n4ncnc(N)c34)[nH]c12 [OSI-027 hydrochloride] | 51.2 ± 4.5% | – |
